# PubChem BioAssay (NCATS)
# Where “and” joins values, the source holds several entries; their conditions need not be identical. Identical values can stand only once. Records with an inconclusive call do not appear. Calls of active or inactive are those of the source. Unless noted, calls follow the shape of the dose curve; as a rule, active = well fitted curve in the direction sought with a large enough effect; inconclusive = small, poorly fitted or top-dose-only effect, or another doubt; inactive = no such curve, though single readings can be large; an effect the other way counts as inactive or inconclusive.
# Key:
# [1] = molecular target: Tyrosine-protein kinase Yes (Homo sapiens) (UniProt P07947); experiment: qHTS for small molecule inhibitors of Yes1 kinase: Primary Screen (AID 686947); also: nearly all actives have a fitted effect of over 60% in size; also: potency is read from the fitted curve at half-maximal effect
# Tyrosine-protein kinase Yes (Homo sapiens), sequence (P07947 whole entry, looked up): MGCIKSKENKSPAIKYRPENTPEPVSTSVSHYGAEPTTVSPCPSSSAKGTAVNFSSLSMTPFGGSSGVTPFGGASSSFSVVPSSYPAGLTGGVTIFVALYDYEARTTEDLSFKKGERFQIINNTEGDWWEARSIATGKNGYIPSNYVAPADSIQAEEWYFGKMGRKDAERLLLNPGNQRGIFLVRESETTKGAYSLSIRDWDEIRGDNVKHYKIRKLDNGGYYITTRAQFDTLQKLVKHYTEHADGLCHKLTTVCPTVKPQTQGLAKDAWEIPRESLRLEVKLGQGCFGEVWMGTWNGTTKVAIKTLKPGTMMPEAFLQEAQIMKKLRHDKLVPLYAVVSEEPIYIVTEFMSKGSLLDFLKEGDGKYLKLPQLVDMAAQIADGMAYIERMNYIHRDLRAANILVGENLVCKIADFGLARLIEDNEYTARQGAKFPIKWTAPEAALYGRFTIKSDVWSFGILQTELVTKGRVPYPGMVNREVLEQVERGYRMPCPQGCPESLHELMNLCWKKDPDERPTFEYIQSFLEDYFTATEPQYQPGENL
# How it was run: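 In this qHTS format, inhibition is expressed relative to DMSO controls with enzyme (maximum) and without enzyme (minimum). The 60 min room-temperature reaction uses 0.1 mM ATP, with ADP detected by luminescence.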
# [2] = qHTS for small molecule inhibitors of Yes1 kinase: Counter Assay (AID 686950);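 also: no kinase present so only ADP-Glo detection of a fixed ADP amount is tested; luminescence from ADP-Glo reporting ADP in a fixed ATP and ADP mixture; 0% = DMSO wells with ATP plus ADP and -100% = ATP-only wells without ADP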
# How it was run: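 ADP-Glo luminescence read after a 60 min room-temperature incubation of compound with an ATP/ADP mix (0.08 mM/0.02 mM) and no kinase, following a 20 min compound preincubation. Signal scaled between ATP+ADP (max) and 0.1 mM ATP-only (min) wells; Tris pH 7.5, Mg2+, DTT.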
# [3] = qHTS Assay for Identifying Gametocytocidal Compounds (AID 743244);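 also: % is scaled to controls: 0 for no effect and ±100 for the full control effect; actives lower the fluorescent signal which means gametocytes are killed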; conditions: P. falciparum 3D7 stage III-V gametocytes, alamarBlue, 72 h; max response: stronger effect = lower value
# How it was run: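 Compounds are pinned into medium, gametocytes (stage III–V, 3D7, 20,000 cells/well) added, and plates held 72 h at 37 °C in 5% CO2. AlamarBlue follows for 24 h before fluorescence reading.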
# [4] = qHTS profiling for inhibitors of Plasmodium falciparum (3D7) proliferation (AID 743322; call rule not given here;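 also: infected erythrocytes exposed to compound for 72 h before lysis; 100% = DMSO vehicle wells and 0% = 0.29 µM artemisinin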); conditions: P. falciparum 3D7 proliferation; at 28.7 µM (top of the series) unless noted
# How it was run: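 Parasite DNA was quantified by SYBR Green I fluorescence (ex 485, em 535 nm) after overnight lysis in saponin/Triton buffer at room temperature. Cultures at 0.3% parasitemia and 2.5% hematocrit were first exposed to compound for 72 h at 37 C; signals were normalised to artemisinin (0.29 uM) and vehicle wells.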
# [5] = qHTS profiling for inhibitors of Plasmodium falciparum (DD2) proliferation (AID 743323; call rule not given here); conditions: lower = more inhibition; at 28.7 µM (top of the series) unless noted
# How it was run: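 Parasite proliferation measured via DNA-dye fluorescence, as uninfected erythrocytes lack DNA. Cultures at 0.3% parasitemia and 2.5% hematocrit incubated 72 h with compound; signal scaled between vehicle and 0.29 uM artemisinin wells.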
# [6] = qHTS assay for environmental chemicals that activate the Aryl hydrocarbon Receptor (AhR) signaling pathway (AID 651777); conditions: 1A2-DRE human hepatoma cells, luciferase, 24 h; stronger effect = higher value; also: % of control where 0% means no effect; nearly all actives have a fitted effect of over 15% in size
# How it was run: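 Measured luciferase activity, read 30 min after One-Glo addition at room temperature, from human hepatoma cells bearing a dioxin response element–CYP1A2 promoter reporter and exposed to compound for 24 hr at 37 C.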
# [7] = molecular target: Peroxisome proliferator-activated receptor alpha (Homo sapiens) (UniProt Q07869); experiment: qHTS assay for small molecule agonists of the peroxisome proliferator-activated receptor alpha (PPARalpha) signaling pathway (AID 651778); conditions: PathHunter PPARalpha complementation, chemiluminescence, 6 h; stronger effect = higher value; also: % of control where 0% means no effect
# Peroxisome proliferator-activated receptor alpha (Homo sapiens), sequence (Q07869 whole entry, looked up): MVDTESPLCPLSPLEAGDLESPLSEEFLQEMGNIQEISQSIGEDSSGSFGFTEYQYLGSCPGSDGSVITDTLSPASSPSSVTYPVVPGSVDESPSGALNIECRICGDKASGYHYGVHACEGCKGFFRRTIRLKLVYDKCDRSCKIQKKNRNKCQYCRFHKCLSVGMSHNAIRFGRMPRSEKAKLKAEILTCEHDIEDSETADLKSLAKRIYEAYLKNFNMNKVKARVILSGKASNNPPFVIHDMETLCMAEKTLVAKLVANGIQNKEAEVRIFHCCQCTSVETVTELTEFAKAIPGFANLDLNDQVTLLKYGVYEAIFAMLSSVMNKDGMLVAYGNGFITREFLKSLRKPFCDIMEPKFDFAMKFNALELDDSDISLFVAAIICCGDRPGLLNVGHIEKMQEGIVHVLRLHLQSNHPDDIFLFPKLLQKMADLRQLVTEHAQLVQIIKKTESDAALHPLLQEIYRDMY
# How it was run: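 Chemiluminescence from complemented enzyme reported PPARalpha activation in cells after 6 hr of compound treatment at 37 C. The detection reagent was incubated for 60 min at room temperature, and compounds were scored as agonists.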
# [8] = molecular target: Nuclear receptor ROR-gamma (Homo sapiens) (UniProt P51449); experiment: qHTS assay for small molecule antagonists of the retinoid-related orphan receptor gamma (ROR-gamma) signaling pathway (AID 651802);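 also: CHO cells with doxycycline-induced ROR-gamma expression; luciferase reporter luminescence driven by ROR response element; % is scaled to controls: 0 for no effect and ±100 for the full control effect; nearly all actives have a fitted effect of over 60% in size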
# Nuclear receptor ROR-gamma (Homo sapiens), sequence (P51449 whole entry, looked up): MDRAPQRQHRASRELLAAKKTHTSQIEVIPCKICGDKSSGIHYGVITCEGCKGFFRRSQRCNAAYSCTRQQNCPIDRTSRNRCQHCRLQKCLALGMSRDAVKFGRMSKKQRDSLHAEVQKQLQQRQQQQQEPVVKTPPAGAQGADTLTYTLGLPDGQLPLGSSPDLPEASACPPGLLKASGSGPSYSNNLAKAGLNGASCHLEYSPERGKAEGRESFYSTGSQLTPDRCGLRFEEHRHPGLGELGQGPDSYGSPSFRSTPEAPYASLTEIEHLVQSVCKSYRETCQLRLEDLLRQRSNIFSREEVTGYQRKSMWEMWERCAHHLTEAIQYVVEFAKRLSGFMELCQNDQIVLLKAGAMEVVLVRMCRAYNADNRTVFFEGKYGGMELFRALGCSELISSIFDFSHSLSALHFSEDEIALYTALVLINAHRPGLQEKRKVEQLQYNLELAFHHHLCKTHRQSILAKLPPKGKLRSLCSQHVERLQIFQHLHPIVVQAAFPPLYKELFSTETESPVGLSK
# How it was run: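 Doxycycline-induced reporter activity in engineered CHO cells (TET-inducible ROR, RORE-LUC) was measured by luminescence after 16hr compound exposure at 37C.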
# [9] = qHTS assay for small molecule agonists of the antioxidant response element (ARE) signaling pathway measured by Nrf2-dependant transcriptional activity (AID 720636; active = well fitted curve in the direction sought with a large enough effect in the repeat runs; an effect the other way counts as inactive or inconclusive;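 also: HepG2 cells with an ARE-driven luciferase reporter; % of control where 0% means no effect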)
# How it was run: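 In HepG2 cells engineered with an Nrf2-responsive luciferase gene, ARE induction was quantified as luminescence after 16 hr compound treatment at 37 C.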
# [10] = qHTS assay for small molecule antagonists of the retinoid-related orphan receptor gamma (ROR-gamma) signaling pathway - cell viability counter screen (AID 720652; active = well fitted curve in the direction sought with a large enough effect in the repeat runs; an effect the other way counts as inactive or inconclusive;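 also: CHO reporter cells with doxycycline-induced ROR-gamma expression; compound exposure lasted 16 hr before ATP read; % is scaled to controls: 0 for no effect and ±100 for the full control effect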)
# How it was run: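 ATP-based viability readout in the ROR-gamma reporter CHO cells after 16 hr compound exposure under doxycycline induction.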
# [11] = qHTS assay for small molecule agonists of the antioxidant response element (ARE) signaling pathway measured by Nrf2-dependant transcriptional activity - cell viability counter screen (AID 720653; active = well fitted curve in the direction sought with a large enough effect in the repeat runs; an effect the other way counts as inactive or inconclusive; also: % is scaled to controls: 0 for no effect and ±100 for the full control effect); conditions: ARE-bla HepG2 viability, CellTiter-Glo ATP luminescence, 16 h; stronger effect = lower value
# How it was run: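 Cytotoxicity counter screen: intracellular ATP quantified by CellTiter-Glo luminescence in the same ARE-bla HepG2 plates, after 16 h compound exposure and a 2 h beta-lactamase substrate step.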
# [12] = qHTS assay for cell viability of HEK293 cells (AID 743288); conditions: ATP luminescence (CellTiter-Glo), 18 h, stronger effect = lower value; also: % is scaled to controls: 0 for no effect and ±100 for the full control effect; nearly all actives have a fitted effect of over 50% in size
# How it was run: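 ATP luminescence (CellTiter-Glo) reports metabolically competent cell number after parental HEK293 cells, 2,000/well, were treated with DMSO-dissolved compounds for 18 h at 37 C; reagent incubation 30 min, room temperature.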
# [13] = qHTS assay for cell viability of the p53RE-bla HCT-116 cell line (AID 743292); also: % is scaled to controls: 0 for no effect and ±100 for the full control effect; nearly all actives have a fitted effect of over 55% in size
# How it was run: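 Intracellular ATP of p53RE-bla HCT-116 cells measured by luciferase luminescence following 16 h compound incubation at 37 C; DMSO-only wells served as vehicle controls.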
smiles,measurement,setting,value
CCCCn1c(=O)n(Cc2ccccc2F)c(=O)c2[nH]c(Cc3ccc(NC(C)=O)cc3)nc21,Potency,[1],inactive
same,outcome,[2],inactive
same,max response,[3],66.3% (inactive)
same,remaining parasite growth % (stronger effect = lower value),[4],71.1%
same,"activity, percent of control",[5],63.7%
Cn1cc(-c2ccc3nnc(Sc4ccc5ncccc5c4)n3n2)cn1,Potency,[1],inactive
same,outcome,[2],inactive
same,remaining parasite growth % (stronger effect = lower value),[4],74.3%
same,"activity, percent of control",[5],95.2%
C[C@@H]1C[C@H]2[C@@H]3CCC4=CC(=O)C=C[C@]4(C)[C@@]3(F)[C@@H](O)C[C@]2(C)[C@@]1(O)C(=O)CO,activation,[6],-0.0369% (inactive) and 0.315% (inactive)
same,max response,[7],-0.146% (inactive) and 1.68% (inactive)
same,outcome,[8],inactive
same,outcome,[9],inactive
same,outcome,[10],inactive
same,max response,[11],-1.58% (inactive) and -7.2% (inactive)
same,max response,[12],-1.33% (inactive) and -8.25% (inactive)
same,outcome,[13],inactive
CC(C)(C)c1[nH]cnc1C=c1[nH]c(=O)c(=Cc2ccccc2)[nH]c1=O,Potency,[1],inactive
same,outcome,[2],inactive
Cc1nn(Cc2ccccc2Cl)c(C)c1CN(C)CC(O)COc1ccc(Cl)cc1 (stereo unspecified),Potency,[1],inactive
same,outcome,[2],inactive
same,remaining parasite growth % (stronger effect = lower value),[4],29.8%
same,"activity, percent of control",[5],18.1%
Cc1c(C(=O)Nc2ccc(N3C[C@@H](C)O[C@@H](C)C3)nc2)cccc1-c1ccc(OC(F)(F)F)cc1,Potency,[1],inactive
same,outcome,[2],inactive
same,remaining parasite growth % (stronger effect = lower value),[4],72.2%
same,"activity, percent of control",[5],72.3%
COc1ccc(CCN(C)CCCOc2ccc(S(=O)(=O)c3[nH]c4ccccc4c3C(C)C)cc2)cc1OC,Potency,[1],inactive
same,outcome,[2],inactive
same,remaining parasite growth % (stronger effect = lower value),[4],-1%
same,"activity, percent of control",[5],1.03%
Cc1cccc(Nc2nc(N[C@@H]3CCCC[C@H]3N)ncc2C(N)=O)c1,Potency,[1],387 nM (active)
same,outcome,[2],inactive
same,remaining parasite growth % (stronger effect = lower value),[4],0.221%
same,"activity, percent of control",[5],4.78%
COc1cc2ncn(-c3cc(OCc4ccccc4S(C)(=O)=O)c(C#N)s3)c2cc1OC,Potency,[1],232 nM (active)
same,outcome,[2],inactive
CCc1cc(-c2n[nH]c(C)c2-c2ccc3c(c2)OCCO3)c(O)cc1O,Potency,[1],4340 nM (active)
same,outcome,[2],inactive
same,max response,[3],-4.02% (inactive)
same,remaining parasite growth % (stronger effect = lower value),[4],99.3%
same,"activity, percent of control",[5],90.4%
CC(C)n1c(C=C[C@H](O)C[C@H](O)CC(=O)O)c(-c2ccc(F)cc2)c2ccccc21,Potency,[1],inactive
same,outcome,[2],inactive
OCCn1cc(-c2ccc3c(c2)CCC3=NO)c(-c2ccncc2)n1,Potency,[1],inactive
same,outcome,[2],inactive
same,remaining parasite growth % (stronger effect = lower value),[4],89.8%
same,"activity, percent of control",[5],97.1%
CNC(=O)c1cc(COc2nnc(Nc3ccc(Cl)cc3)c3ccoc23)ccn1,Potency,[1],inactive
same,outcome,[2],inactive
same,remaining parasite growth % (stronger effect = lower value),[4],54.7%
same,"activity, percent of control",[5],68.5%
COc1cc2nccc(Oc3ccc(NC(=O)Nc4cc(C)on4)c(Cl)c3)c2cc1OC,Potency,[1],772 nM (active)
same,outcome,[2],inactive
same,max response,[3],19.1% (inactive)
same,remaining parasite growth % (stronger effect = lower value),[4],62.8%
same,"activity, percent of control",[5],62%
CN1C(=O)C(Cc2c[nH]c3ccccc23)NC1=S (stereo unspecified),Potency,[1],inactive
same,outcome,[2],inactive
same,remaining parasite growth % (stronger effect = lower value),[4],109%
same,"activity, percent of control",[5],91.5%
O=C1C(CCC(O)c2ccc(F)cc2)C(c2ccc(O)cc2)N1c1ccc(F)cc1 (stereo unspecified),Potency,[1],inactive
same,outcome,[2],inactive
same,remaining parasite growth % (stronger effect = lower value),[4],18.4%
same,"activity, percent of control",[5],83.7%
CC(C)C[C@H](NC(=O)c1cc2ccccc2s1)C(=O)N1CCN(C(=O)[C@H](CO)NS(=O)(=O)c2ccc(Cl)cc2Cl)CC1,Potency,[1],inactive
same,outcome,[2],inactive
same,remaining parasite growth % (stronger effect = lower value),[4],17.9%
same,"activity, percent of control",[5],27.2%
O=C(Nc1cccc(Cl)c1)Nc1ncc(CCNc2ncnc3ccsc23)s1,Potency,[1],inactive
same,outcome,[2],inactive
same,remaining parasite growth % (stronger effect = lower value),[4],0.421%
same,"activity, percent of control",[5],4.65%
CCCCCCCCCCCCCC(=O)N[C@H](CO)[C@H](O)c1ccc([N+](=O)[O-])cc1,Potency,[1],inactive
same,outcome,[2],inactive
same,remaining parasite growth % (stronger effect = lower value),[4],90.4%
same,"activity, percent of control",[5],82.3%
CC(O)=C(C#N)C(=O)Nc1ccc(C(F)(F)F)cc1,Potency,[1],inactive
same,outcome,[2],inactive
same,remaining parasite growth % (stronger effect = lower value),[4],89.8%
same,"activity, percent of control",[5],95.5%
O=C1Nc2ccc(I)cc2C1=Cc1cc(Br)c(O)c(Br)c1,Potency,[1],5820 nM (active)
same,outcome,[2],inactive
Nc1ccc(-c2ccc3ncc4ccc(=O)n(-c5cccc(C(F)(F)F)c5)c4c3c2)cn1,Potency,[1],27400 nM (active)
same,outcome,[2],inactive
same,remaining parasite growth % (stronger effect = lower value),[4],-1.33%
same,"activity, percent of control",[5],-0.278%
CCOC(=O)[C@@H](N)CCC(=O)N[C@@H](CSCc1ccccc1)C(=O)N[C@@H](C(=O)OCC)c1ccccc1,Potency,[1],inactive
same,outcome,[2],inactive
same,remaining parasite growth % (stronger effect = lower value),[4],51.1%
same,"activity, percent of control",[5],92%
Cc1ccc(C(=O)N(CCCN)[C@@H](c2nc3cc(Cl)ccc3c(=O)n2Cc2ccccc2)C(C)C)cc1,Potency,[1],inactive
same,outcome,[2],inactive
same,remaining parasite growth % (stronger effect = lower value),[4],-0.752%
same,"activity, percent of control",[5],0.933%
COc1c(C)cnc(Cn2cnc3c(Cl)nc(N)nc32)c1C,Potency,[1],inactive
same,outcome,[2],inactive
same,remaining parasite growth % (stronger effect = lower value),[4],40.5%
same,"activity, percent of control",[5],31.4%
COc1ccc2c(c1)CC[C@H]1[C@@H]2CC[C@]2(C)[C@@H](NCCCCCCN3C(=O)C=CC3=O)CC[C@H]12,Potency,[1],inactive
same,outcome,[2],inactive
CCCCc1ccc(NS(=O)(=O)c2ccc(C)c(C(=O)N3CCN(c4cccc(C)c4C)CC3)c2)cc1,Potency,[1],inactive
same,outcome,[2],inactive
same,max response,[3],17% (inactive)
same,remaining parasite growth % (stronger effect = lower value),[4],37.4%
same,"activity, percent of control",[5],96.6%
